IL-1B inflam inh = qHTS for Inhibitors of Inflammasome Signaling: IL-1-beta AlphaLISA Primary Screen; THP-1 LPS/ATP IL-1B secretion, AlphaLISA, 16 h; stronger effect = lower value; activity change, % at 57.5 µM; hit rate 4.7% among 360,000; AID 743279, 2014; in the data active means activity change below about -50%; inconclusive means mostly about -30% to -49%
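Secreted IL-1B measured by AlphaLISA bead assay after 16 h compound exposure of THP-1 cells; compounds (final up to 57.5 uM) added 1 h before LPS (250 ng/mL) and ATP (1.25 mM) stimulation; lower signal means less secretion.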
HT1080NT lethal = qHTS for induction of synthetic lethality in tumor cells producing 2HG: qHTS for the HT-1080-NT fibrosarcoma cell line; Potency, µM (doses to about 46.1 µM), for the others: top-dose activity, negative = less viability, most hits filed as cytotoxic; AID 686970, 2013; HT-1080-NT fibrosarcoma viability, CellTiter-Glo ATP luminescence, 48 h; hit rate 1.6% among 360,000;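 further: NT is the 2HG producing partner of a matched IDH1 knockdown line; potency means the concentration at half of the fitted maximal effect; 0% = DMSO-treated cells and -100% = media-only wells without cells; nearly all actives have a fitted effect of over 55% in size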
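Viability of the 2HG-overproducing fibrosarcoma line after 48 hours of compound exposure at 37 degrees C was determined by luminescence with CellTiter-Glo, and concentration-effect curves were then fitted and categorized.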
DT40 TDP1 no CPT = qHTS for Inhibitors of human tyrosyl-DNA phosphodiesterase 1 (TDP1): qHTS in cells in absence of CPT; DT40 Tdp1-/- hTDP1 cells, no CPT, ATP luminescence, 48 h; Potency, µM (series often up to 46.2 µM), for the others: top-dose activity change, negative = growth inhibition, usual class: inhibitors; hit rate 15% among 420,000; AID 686978, 2013; further: potency means the concentration at half of the fitted maximal effect; nearly all actives have a fitted effect of over 55% in size
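Stably hTDP1-transfected Tdp1-null chicken DT40 cells were treated with library compounds minus camptothecin and grown for at least 48 hr at 37 °C, after which cellular ATP was quantified by luminescence.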
TDP1 cell CPT = qHTS for Inhibitors of human tyrosyl-DNA phosphodiesterase 1 (TDP1): qHTS in cells in presence of CPT. chicken DT40 Tdp1-/-;hTDP1 cells + 20 nM CPT, ATP luminescence, 48 h. Potency, µM (titrated, usually from 46.2 µM), without a hit: at the highest dose activity change, negative = growth inhibition, actives largely listed as inhibitors. hit rate 12% among 420,000; further: potency means the concentration at half of the fitted maximal effect; nearly all actives have a fitted effect of over 55% in size
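Chicken DT40 Tdp1-/- cells complemented with human TDP1, 400 cells/well, exposed to compounds plus 20 nM camptothecin for at least 48 h at 37 C; viability read as ATP content by CellTiter-Glo luminescence.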
ELG1 DNA repair = qHTS screen for small molecules that inhibit ELG1-dependent DNA repair in human embryonic kidney (HEK293T) cells expressing luciferase-tagged ELG1 | hit rate 2.3% among 330,000 | HEK293T ELG1-luciferase reporter, luminescence, 16 h; DNA damage induced by 5-fluorouridine | AID 504467, 2011 | Potency, µM (titrated, usually from 46.1 µM), inactives show at the top dose activity change, negative = inhibition, most hits filed as inhibitors; further: potency means the concentration at half of the fitted maximal effect; nearly all actives have a fitted effect of over 55% in size
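Reporter activity after DNA damage by 5-fluorouridine is monitored. Compound-treated cells incubate 16 hr at 37 °C, then ONE-Glo is added for 30 min before luminescence reading.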
HT1080 IDH1KD tx = qHTS for induction of synthetic lethality in tumor cells producing 2HG: qHTS for the HT-1080-IDH1KD cell line; HT-1080 IDH1 knockdown viability, ATP luminescence, 48 h; Potency, µM (doses to about 46.1 µM), for the others: top-dose activity, negative = toxicity, usual class: cytotoxic; hit rate 2% among 360,000;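 further: potency means the concentration at half of the fitted maximal effect; 0% = DMSO wells and -100% = cell-free medium wells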
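Viability of IDH1-knockdown HT-1080 fibrosarcoma cells was assessed by CellTiter-Glo after 48 h at 37 °C with titrated compound; concentration-effect curves were classified by fit quality and response size.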
Starred values were filed as active, the others as inactive; ? = inconclusive; . = no result shown; [ ] = another dose, or the depositor's remark. Hits are enriched below; roughly 19% of the tested compounds scored in any of these assays. Unless noted, the call rests on the fitted dose curve; in most records, active means well fitted curve in the direction sought with a large enough effect; inconclusive means small, poorly fitted or top-dose-only effect, or another doubt; inactive means no such curve, though single readings can be large; an effect the other way counts as inactive or inconclusive. Unless noted, on the % scale 0 is the no-effect control and ±100 the full control effect.

SMILES	IL-1B inflam inh	HT1080NT lethal	DT40 TDP1 no CPT	TDP1 cell CPT	ELG1 DNA repair	HT1080 IDH1KD tx
CC#C[C@@H](CC)c1ccc2ccn(C)c2c1	-4	4%	?	?	?	17%
COc1ccc(-n2nc(C(=O)N3CCCCC3)c3c4ccccc4n(C)c3c2=O)cc1Cl	.	.	16µM*	4.1µM*	.	.
NNC(=S)NC1CCCCCCCCCCC1	0	-23%	8.2µM*	?	?	-21%
C/C(=N\NC(=S)NC(C)C)c1ccccc1OC(F)F	18	18%	3.3µM*	2.9µM*	-8%	16%
C/C(CS(=O)(=O)c1ccc(Cl)cc1)=N/NC(N)=S	27	-2%	-21%	-27%	1%	1%
CN(C)CCNC(=O)c1cccc(-c2cnc3c(NC=O)cc(-c4ccccc4F)cn23)c1	-15	?	21µM*	?	.	?
Cc1cccc(NC(=O)c2ccc(S(=O)(=O)N3CC(C)OC(C)C3)cc2)n1 (stereo unspecified)	14	1%	?	?	-26%	-3%
Cc1cc(C)n(-c2nc(NC(C)C)nc(NC(C)C)n2)n1	-5	-1%	1.5µM*	1µM*	2.9µM*	0%
CC1=C(C(=O)Nc2cccc(C(F)(F)F)c2)C2(CCCCC2)OC1=O	.	.	16µM*	?	.	.
CCCCCCCN1CCN=C1Nc1ccccc1	?	-1%	26µM*	23µM*	-10%	-3%
COc1ccccc1CNC(=O)COC(=O)/C=C/c1ccc2ccccc2n1	?	2%	?	?	?	10%
COc1ccc(Sc2ccc(-c3nc4cnccn4c3NC3CCCCC3)cc2OC)cc1	?	5%	13µM*	15µM*	?	9%
COc1cc(Br)cc(CN2CCN(C=O)CC2)c1O	4	-11%	?	26µM*	-2%	-16%
COc1ccc(C2C(C(N)=O)=C(C)Nc3nc(SCc4ccccc4Cl)nn32)cc1OC (stereo unspecified)	.	.	-14%	-5%	.	.
O=c1[nH]c2cc3c(cc2cc1C(c1nnnn1Cc1ccccc1)N1CCN2CCCC2C1)OCCO3 (stereo unspecified)	-2	-17%	18µM*	?	4%	0%[9.24 µM]
O=S(=O)(/N=C(\c1ccccc1F)N1CCCCC1)c1ccccc1	8	11%	5%	8%	2%	12%
CN(C(=O)c1ccc(NC(=O)Cc2ccc(NC(=O)C3CCN(C(=O)C4CCC4)CC3)cc2)cc1)C1CCCC1	7	-4%	-25%	-29%	.	-13%
COc1ccc(C)cc1NC(=O)CN1CCN(S(=O)(=O)c2ccc(F)cc2)CC1	-9	2%	?	?	-26%	6%
CCc1ccc2c(c1)c(=O)c(C(=O)c1ccccc1)cn2CC(=O)Nc1ccc(C)c(Cl)c1	.	.	12µM*	21µM*	.	.
Cc1ccc(NC(=O)CSc2nc3nn(-c4ccccc4)c(=O)c-3c3n2CCCCC3)cc1F	-11	3%	?	?	?	0%
CCC(=O)N1CCC(C)(C(=O)NCc2cccc(OC)c2)C1 (stereo unspecified)	-2	18%	-3%	-3%	.	13%
Cc1ccc(NC(=O)CSc2nnc(N)s2)cc1S(=O)(=O)N1CCOCC1	8	-8%	2%	2%	20%	-3%
COc1ccc(-n2c(=O)c3c(C)c(C)sc3n(Cc3ccc(F)cc3)c2=O)c(OC)c1	-9	0%	13µM*	3%	?	-1%
COc1ccccc1Oc1cn[nH]c1-c1ccc(OCC(=O)NN)cc1O	-14	-10%	-18%	-12%	-18%	0%
O=C(NCc1ccccn1)c1cn(-c2ccccc2)nc1-c1ccc(Cl)cc1	0	2%	26µM*	?	-16%	-6%
SMILES	IL-1B inflam inh	HT1080NT lethal	DT40 TDP1 no CPT	TDP1 cell CPT	ELG1 DNA repair	HT1080 IDH1KD tx
O=C(CSc1ncn[nH]1)N1CCOCC1	-3	-6%	14%	8%	-6%	-5%
O=[N+]([O-])c1cccnc1S(=O)(=O)c1ccccc1	-97*	12µM*	0.82µM*	0.92µM*	-19%	18µM*
COCCNC(=O)/C(C#N)=C/C=C/c1ccccc1[N+](=O)[O-]	-107*	?	7.3µM*	10µM*	?	?
O=C(COC(=O)c1cc(=O)[nH]c2ccccc12)Nc1nc(-c2ccc(F)cc2)cs1	-3	-5%	-12%	-35%	.	6%
CCCc1nn2c(C)c(-c3ccccc3)nc2s1	.	.	-19%	-21%	.	.
CC1=C(C(=O)Nc2cc(C)cc(C)c2)C2(CCCCC2)OC1=O	.	.	-24%	?	.	.
COc1ccccc1-c1cc(NC(C)=O)c2ncc(-c3ccc(S(C)(=O)=O)cc3)n2c1	-2	0%	?	?	.	7%
Cc1ccc2ccc3cc(C(=O)N4CCN(c5ccccc5F)CC4)nc3c2[nH]1	.	.	16µM*	?	.	.
COC(=O)c1ccc(NC(=O)Nc2ccc(F)cc2F)cc1	-53*	3%	6.5µM*	8.2µM*	?	-2%
COc1cc(Nc2nn(-c3ccc(OC(F)(F)F)cc3)nc2C(C)=O)cc(OC)c1	.	.	-17%	-8%	.	.
CCOC(=O)c1nnc(-c2ccccc2)nc1Oc1ccc(Cl)cc1	-71*	?	16µM*	21µM*	-9%	?

Screening results: PubChem, National Center for Advancing Translational Sciences (NCATS)
